PubChem BioAssay AID1159580 (chemical genetic matrix, 2015)
In all, about 5,500 compounds went through this assay and about 2,000 (36%) were called active. Inconclusive results (about 18%) are left out. No stated cut-off is given here; in the data, active means normalized growth mostly below about 0.91 (no sharp cut-off); inconclusive means no clear call, values can overlap the other calls; inactive means mostly above about 0.92. The list shows a part of the results.

Assay: chemical genetic growth profiling, strain panel (AID 1159580);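 further: tested at 20 µM; growth read once vehicle control cultures reached saturation at 30 °C; 1 = growth at the plate median or of vehicle wells; lower values mean less growth of the strain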
Conditions: growth OD

Measured: normalized growth

COc1cc(O)c(C(=O)c2ccccc2)c(OC)c1
active: S. cerevisiae deletion strains, locus YLR418C, strain cdc73, active compounds read low 0.813 | S. cerevisiae deletion strains, locus YNL307C, strain MCK1, active compounds read low 0.73
inactive: S. cerevisiae deletion strains, locus YAL013W, strain DEP1, active compounds read low 0.982 | S. cerevisiae deletion strains, locus YBR021W, strain FUR4, active compounds read low 0.898 | S. cerevisiae deletion strains, locus YBR229C, strain ROT2, active compounds read low 0.985 | S. cerevisiae deletion strains, locus YCL029C, strain bik1, active compounds read low 0.996 | S. cerevisiae deletion strains, locus YDL035C, strain GPR1, active compounds read low 0.972 | S. cerevisiae deletion strains, locus YDL074C, strain BRE1, active compounds read low 0.922 | S. cerevisiae deletion strains, locus YDL101C, strain DUN1, active compounds read low 0.986 | S. cerevisiae deletion strains, locus YDL134C, strain PPH21, active compounds read low 0.984 | S. cerevisiae deletion strains, locus YDL185W, strain tfp1, active compounds read low 0.989 | S. cerevisiae deletion strains, locus YDL192W, strain arf1, active compounds read low 0.982 | S. cerevisiae deletion strains, locus YDR101C, strain arx1, active compounds read low 0.961 | S. cerevisiae deletion strains, locus YDR150W, strain NUM1, active compounds read low 0.994 | S. cerevisiae deletion strains, locus YDR162C, strain NBP2, active compounds read low 0.907 | S. cerevisiae deletion strains, locus YDR318W, strain mcm21, active compounds read low 0.956 | S. cerevisiae deletion strains, locus YDR388W, active compounds read low 0.978 | S. cerevisiae deletion strains, locus YDR502C, strain sam2, active compounds read low 0.937 | S. cerevisiae deletion strains, locus YEL061C, strain CIN8, active compounds read low 0.984 | S. cerevisiae deletion strains, locus YER110C, active compounds read low 0.994 | S. cerevisiae deletion strains, locus YER155C, strain BEM2, active compounds read low 0.989 | S. cerevisiae deletion strains, locus YER167W, strain BCK2, active compounds read low 0.954 | S. cerevisiae deletion strains, locus YGL078C, strain dbp3, active compounds read low 0.99 | S. cerevisiae deletion strains, locus YGL086W, strain mad1, active compounds read low 0.983 | S. cerevisiae deletion strains, locus YGL248W, strain PDE1, active compounds read low 0.983 | S. cerevisiae deletion strains, locus YGR078C, strain PAC10, active compounds read low 0.927 | S. cerevisiae deletion strains, locus YGR135W, strain pre9, active compounds read low 0.92 | S. cerevisiae deletion strains, locus YGR229C, strain SMI1, active compounds read low 0.885 | S. cerevisiae deletion strains, locus YGR252W, strain gcn5, active compounds read low 0.914 | S. cerevisiae deletion strains, locus YHR030C, strain SLT2, active compounds read low 0.945 | S. cerevisiae deletion strains, locus YHR079C, strain IRE1 (second series), active compounds read low 0.966 | S. cerevisiae deletion strains, locus YHR094C, strain hxt1, active compounds read low 0.986 | S. cerevisiae deletion strains, locus YHR129C, strain ARP1, active compounds read low 0.972 | S. cerevisiae deletion strains, locus YHR200W, strain rpn10, active compounds read low 0.985 | S. cerevisiae deletion strains, locus YIL066C, strain RNR3, active compounds read low 0.938 | S. cerevisiae deletion strains, locus YIL073C, strain SPO22, active compounds read low 1 | S. cerevisiae deletion strains, locus YIL125W, strain kgd1, active compounds read low 0.981 | S. cerevisiae deletion strains, locus YIR030C, strain dcg1, active compounds read low 0.979 | S. cerevisiae deletion strains, locus YJL095W, strain BCK1, active compounds read low 0.806 | S. cerevisiae deletion strains, locus YJL134W, strain LCB3, active compounds read low 0.986 | S. cerevisiae deletion strains, locus YJL168C, strain set2, active compounds read low 0.99 | S. cerevisiae deletion strains, locus YJL187C, strain SWE1 (second series), active compounds read low 0.964 | S. cerevisiae deletion strains, locus YJR043C, strain POL32, active compounds read low 0.981 | S. cerevisiae deletion strains, locus YJR075W, strain HOC1, active compounds read low 0.935 | S. cerevisiae deletion strains, locus YKL009W, strain mrt4, active compounds read low 0.99 | S. cerevisiae deletion strains, locus YKL068W, active compounds read low 0.986 | S. cerevisiae deletion strains, locus YKL085W, strain MDH1 (second series), active compounds read low 0.987 | S. cerevisiae deletion strains, locus YKL085W, strain MDH1, active compounds read low 0.987 | S. cerevisiae deletion strains, locus YKL190W, strain CNB1, active compounds read low 0.991 | S. cerevisiae deletion strains, locus YKR001C, strain vps1, active compounds read low 0.936 | S. cerevisiae deletion strains, locus YLR039C, strain RIC1, active compounds read low 0.827 | S. cerevisiae deletion strains, locus YLR058C, strain SHM2, active compounds read low 0.984 | S. cerevisiae deletion strains, locus YLR102C, strain apc9, active compounds read low 0.98 | S. cerevisiae deletion strains, locus YLR262C, strain YPT6, active compounds read low 0.817 | S. cerevisiae deletion strains, locus YLR268W, strain sec22, active compounds read low 0.904 | S. cerevisiae deletion strains, locus YLR330W, strain CHS5, active compounds read low 0.984 | S. cerevisiae deletion strains, locus YLR342W, strain FKS1 (second series), active compounds read low 0.88 | S. cerevisiae deletion strains, locus YLR371W, strain rom2, active compounds read low 0.991 | S. cerevisiae deletion strains, locus YML016C, strain PPZ1, active compounds read low 0.981 | S. cerevisiae deletion strains, locus YML032C, strain rad52, active compounds read low 0.994 | S. cerevisiae deletion strains, locus YML124C, strain tub3, active compounds read low 0.983 | S. cerevisiae deletion strains, locus YMR078C, strain ctf18, active compounds read low 0.98 | S. cerevisiae deletion strains, locus YMR223W, strain ubp8, active compounds read low 0.966 | S. cerevisiae deletion strains, locus YMR263W, strain SAP30, active compounds read low 0.962 | S. cerevisiae deletion strains, locus YMR307W, strain GAS1, active compounds read low 0.647 | S. cerevisiae deletion strains, locus YNL067W, strain RPL9B, active compounds read low 0.953 | S. cerevisiae deletion strains, locus YNL128W, strain TEP1, active compounds read low 0.991 | S. cerevisiae deletion strains, locus YNL153C, strain GIM3, active compounds read low 0.961 | S. cerevisiae deletion strains, locus YNL233W, strain BNI4, active compounds read low 0.904 | S. cerevisiae deletion strains, locus YNL250W, strain rad50, active compounds read low 1 | S. cerevisiae deletion strains, locus YNL271C, strain bni1, active compounds read low 0.982 | S. cerevisiae deletion strains, locus YNL298W, strain CLA4, active compounds read low 0.987 | S. cerevisiae deletion strains, locus YNL322C, strain KRE1, active compounds read low 0.99 | S. cerevisiae deletion strains, locus YNR052C, strain pop2, active compounds read low 1.01 | S. cerevisiae deletion strains, locus YOL006C, strain TOP1, active compounds read low 0.824 | S. cerevisiae deletion strains, locus YOL012C, strain htz1 0.9 | S. cerevisiae deletion strains, locus YOL147C, strain pex11, active compounds read low 0.965 | S. cerevisiae deletion strains, locus YOR061W, strain CKA2, active compounds read low 0.989 | S. cerevisiae deletion strains, locus YOR069W, strain VPS5, active compounds read low 0.987 | S. cerevisiae deletion strains, locus YOR136W, strain idh2, active compounds read low 1.01 | S. cerevisiae deletion strains, locus YOR144C, strain elg1, active compounds read low 0.983 | S. cerevisiae deletion strains, locus YOR184W, strain ser1, active compounds read low 0.931 | S. cerevisiae deletion strains, locus YOR316C, strain cot1, active compounds read low 0.981 | S. cerevisiae deletion strains, locus YPL055C, strain LGE1, active compounds read low 0.927 | S. cerevisiae deletion strains, locus YPL241C, strain CIN2, active compounds read low 0.986 | S. cerevisiae deletion strains, locus YPR119W, strain clb2, active compounds read low 0.98 | S. cerevisiae deletion strains, locus YPR141C, strain kar3, active compounds read low 0.99 | S. cerevisiae deletion strains, locus YPR163C, strain tif3, active compounds read low 0.928 | S. cerevisiae deletion strains, locus YPR167C, strain met16, active compounds read low 0.978 | S. cerevisiae deletion strains, strain wtn01, active compounds read low 0.929 | S. cerevisiae strains, strain wild type, active compounds read low 0.983
